Molecules are shown by their SMILES. Inconclusive results are not listed. A call without a number means that no potency is given here. A number with no mark means an inactive call. The source made the active and inactive calls. Calls come from the whole dose curve.
Potency is the fitted concentration of half-maximal effect.

In the test the target is Thyrotropin receptor (Homo sapiens) (UniProt P16473). Briefly: qHTS assay to identify small molecule agonists of the thyroid stimulating hormone receptor (TSHR) signaling pathway (AID 1224843). Note: nearly all actives have a fitted effect of over 45% in size. The settings on record: TSHR-HEK293 cells, cAMP HTRF, agonist mode, 30 min; series mostly up to 92.4 µM. An excerpt: National Center for Advancing Translational Sciences [NCATS]
Chain of Thyrotropin receptor (Homo sapiens) (P16473 whole entry, looked up): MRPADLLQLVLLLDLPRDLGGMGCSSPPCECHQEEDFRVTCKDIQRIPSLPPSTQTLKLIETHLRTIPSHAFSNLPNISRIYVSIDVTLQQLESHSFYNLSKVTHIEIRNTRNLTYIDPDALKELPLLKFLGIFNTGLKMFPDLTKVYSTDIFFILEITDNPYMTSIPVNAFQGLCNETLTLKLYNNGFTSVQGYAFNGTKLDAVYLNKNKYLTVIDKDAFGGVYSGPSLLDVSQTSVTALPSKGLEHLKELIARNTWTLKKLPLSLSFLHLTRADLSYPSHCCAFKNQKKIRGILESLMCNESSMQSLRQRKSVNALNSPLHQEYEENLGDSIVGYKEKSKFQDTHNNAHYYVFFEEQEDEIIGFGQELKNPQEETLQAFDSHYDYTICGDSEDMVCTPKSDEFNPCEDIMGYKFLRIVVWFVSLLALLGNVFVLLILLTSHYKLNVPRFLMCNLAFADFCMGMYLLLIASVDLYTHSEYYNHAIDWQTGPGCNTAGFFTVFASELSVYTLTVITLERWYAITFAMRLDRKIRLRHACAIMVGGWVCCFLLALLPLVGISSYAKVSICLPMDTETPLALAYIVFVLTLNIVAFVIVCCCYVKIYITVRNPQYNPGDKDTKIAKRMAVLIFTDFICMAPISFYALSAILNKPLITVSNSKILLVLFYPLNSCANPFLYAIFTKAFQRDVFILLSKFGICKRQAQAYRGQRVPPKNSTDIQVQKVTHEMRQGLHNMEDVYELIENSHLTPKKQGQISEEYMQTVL
NIH Chemical Genomics Center [NCGC]
U.S. Environmental Protection Agency [EPA]
National Institutes of Environmental Health Sciences [NIEHS]
National Toxicology Program [NTP]
U.S. Food and Drug Administration [FDA]
TSHR is the receptor for thyrotropin (thyroid stimulating hormone or TSH), a member of the glycoprotein hormone family. TSH is released by the anterior pituitary gland and is the main regulator of thyroid gland growth and development. Upon binding circulating thyrotropin, a G-protein signal cascade activates adenylyl cyclase and […] cAMP concentration is increased. cAMP is a key second messenger involved extensively in cellular signal transduction pathways associated with the majority of G-protein coupled receptors (GPCRs). The activation of these GPCRs by neurotransmitters, lipids, nucleotides, peptides and hormones results in the activation or the inhibition of plasma membrane-bound adenylate cyclase through heterotrimeric G-proteins. A cell-based TSHR assay was used to screen the Tox21 10K library for compounds that can modulate TSHR in agonist mode.
Tox21 Assay Protocol Summary:
TSHR-Hek293 cells were dispensed at 800 cells/4uL/well in 1536-well white plates using a Multidrop dispenser. […] The plates were incubated at room temperature for 30 min. 2.5 ul/well of cAMP-d2 and 2.5ul/well of anti-cAMP-cryptate was added respectively into the assay plates using a Flying Reagent Dispenser. After 1 hr incubation at room temperature, the fluorescence intensity in the plates was measured using an Envision plate reader. Each test compound was measured at 15 concentrations and in triplicates.
For orientation: qHTS replaces the single test concentration by a dilution series.
For the compound `CC1=CCC(=O)O1`, the Potency result was “inactive”.

As to `CCOC(=O)CC(C)O` (stereo not given), the Potency entry was “inactive”.

With `CNCC[C@H](Oc1cccc2ccccc12)c1cccs1`, the Potency entry was “inactive”.

In the case of `CCCCCCCCCCCC(=O)N(CC)CC`, the Potency entry is “inactive”.

On to `Cc1cccc(C)c1NC(=O)CN1CCN(CCCC(c2ccc(F)cc2)c2ccc(F)cc2)CC1`, for which the Potency result is “inactive”.

On to `CC(C)(C)c1cc(CCC(=O)NCCCCCCNC(=O)CCc2cc(C(C)(C)C)c(O)c(C(C)(C)C)c2)cc(C(C)(C)C)c1O`, for which the Potency result is “inactive”.

Regarding `C=CC(=C)CC/C=C(\C)CCC=C(C)C`, the activation is -0.893% [at 19 µM].

Regarding `COC(=O)CC#N`, the Potency result is “inactive”.

For `C/C=C/CO`, the Potency entry is “inactive”.

As for `O=S(O)O`, the activation was 2.79% [at 19 µM].

On to `NC(=O)c1ccccc1N`, for which the Potency entry was “inactive”.

On to `CNC(=O)c1cc(Oc2ccc(NC(=O)Nc3ccc(Cl)c(C(F)(F)F)c3)cc2)ccn1`, for which the Potency result is “inactive”.

Take `CO[Si](CCCNCCNCCN)(OC)OC`: the Potency entry is “inactive”.

With `CC(C)(C)CC(C)(C)c1ccccc1O`, the Potency was 13.8 µM (active).

In the case of `O[C@@H](c1cc(C(F)(F)F)nc2c(C(F)(F)F)cccc12)[C@H]1CCCCN1`, the Potency result was “inactive”.

Turning to `CCOC(/C=C(\C)CCC=C(C)C)OCC`, the Potency entry was “inactive”.

Turning to `CCN(CC)CCCN(c1ccccc1)C1Cc2ccccc2C1`, the Potency entry is “inactive”.

For `c1cc2c3c(c1)ccc1cccc(c13)C2`, the Potency result is “inactive”.

On to `CC(C)=CC1CC(C)CCO1` (stereo not given), for which the Potency entry is “inactive”.

Regarding `CC(C(O)c1ccccc1)N(C)CCOC(c1ccccc1)c1ccccc1` (stereo not given), the Potency entry was “inactive”.

As to `Nc1ncnc2c1ncn2[C@@H]1O[C@H](COP(=O)(O)O)[C@@H](O)[C@H]1O`, the Potency result was “inactive”.

As to `O=C1OC(=O)c2ccc3c4c(ccc1c24)C(=O)OC3=O`, the Potency entry was “inactive”.

On to `O=C=NCc1cccc(CN=C=O)c1`, for which the activation was 1.05% [at 19 µM].

For the compound `Cn1cccc1`, the Potency result was “inactive”.

Consider `O=C1NCN(c2ccccc2)C12CCN(CCCC(c1ccc(F)cc1)c1ccc(F)cc1)CC2`, for which the Potency entry is “inactive”.

In the case of `CN(C)c1ccc(N=NS(=O)(=O)O)cc1`, the Potency result is “inactive”.

For `O=C[C@H](O)[C@H](O)[C@H](O)CO`, the Potency result is “inactive”.

As to `O=c1cccc[nH]1`, the Potency entry is “inactive”.

In the case of `C=CC(=O)OCCC#N`, the Potency result was “inactive”.

On to `CCCCCCCCCCCCN(CCO)CCO`, for which the Potency entry is “inactive”.

Consider `CCC1CCCCC1`, for which the Potency entry is “inactive”.

Turning to `O=C(O)CCCCCCC(=O)O`, the Potency result was “inactive”.

Take `C[Si](C)O[Si](C)C`: the Potency result is “inactive”.

As to `c1ccc2c(c1)CCC2`, the Potency entry is “inactive”.

As for `O=C(O)c1cccc(Cl)n1`, the Potency result was “inactive”.

With `CCCCOc1ccc(C(=O)CCN2CCCCC2)cc1`, the Potency entry is “inactive”.

Consider `CC1CCCNC1` (stereo not given), for which the Potency result is “inactive”.

On to `CCCCCCC(C)Nc1ccc(Nc2ccccc2)cc1` (stereo not given), for which the Potency entry is “inactive”.

Turning to `SCCCCCCCCS`, the Potency entry is “inactive”.

As to `Brc1ccccn1`, the Potency entry was “inactive”.

Values taken from PubChem BioAssay (Tox21).
